# Measurements as given in article PMC5540273 (PLoS ONE, 2017).
# What was measured:
# Conditions in all cases: concentration: 1 μM, replicates: in singlicate; n = 1
# CAMKK2 = test system: CAMKK2
# CASK = test system: CASK
# CDC2L1 = test system: T1, CDC2L1
# T1 construct: gene CDK11B
# CDC2L2 = test system: CDC2L2
# CDC2L5 = test system: T2, CDC2L5
# T2 construct: gene CDK13
# CDK11 = test system: T3, CDK11
# T3 construct: gene CDK19
# CDK2 = test system: CDK2
# CDK3 = test system: CDK3
# CDK4-cyclinD1 = test system: CDK4-cyclinD1
# CDK4-cyclinD3 = test system: CDK4-cyclinD3
# 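Also: KINOMEscan kinase panel screen.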
SMILES,%Inh (CAMKK2),%Inh (CASK),%Inh (CDC2L1),%Inh (CDC2L2),%Inh (CDC2L5),%Inh (CDK11),%Inh (CDK2),%Inh (CDK3),%Inh (CDK4-cyclinD1),%Inh (CDK4-cyclinD3)
O=C(Nc1n[nH]c2nc(-c3nccs3)c(Br)cc12)C1CC1 [SB-742251],0%,42%,0%,0%,13%,0%,81%,50%,65%,25%
Nc1nc(-c2nccs2)c(-c2ccnc3ccccc23)s1 [GW693542],0%,0%,0%,1%,0%,0%,0%,7%,0%,0%
COc1cc2nccc(Nc3ccc(NC(=O)c4ccc(C)cc4)c(O)c3)c2cc1OC.Cl [GW440132],32%,2%,0%,3%,0%,5%,0%,9%,0%,0%
O=C(Nc1n[nH]c2nc(-c3nccs3)c(Br)cc12)C1CCCC1 [SB-742609],0%,19%,100%,0%,0%,0%,86%,60%,41%,14%
CCn1c(-c2cccnc2O)nc2cnccc21 [SB-736715],0%,0%,0%,0%,0%,21%,0%,0%,7%,0%
Cn1cncc1-c1ccc2ncnc(Nc3ccc(OCc4ccccc4)cc3)c2c1 [GW320571],0%,0%,0%,0%,0%,10%,4%,2%,0%,13%
Nc1ncnc2[nH]c(-c3ccccc3)nc12 [AH5015],0%,15%,0%,5%,0%,0%,0%,2%,0%,11%
Cc1ccc(C(=O)Nc2ccc(Nc3ccnc4cc(-c5ccccn5)ccc34)cc2O)cc1.Cl [GW440146],0%,3%,0%,11%,0%,0%,0%,5%,16%,0%
CC(=O)Nc1nc2cnc(Nc3cc(NC(=O)c4cccc(CCC#N)c4)ccc3C)nc2s1,0%,10%,6%,9%,36%,2%,3%,0%,0%,0%
COc1ccccc1-c1ccc2c(NC(=O)C3CC3)n[nH]c2n1 [SB-711239],0%,8%,0%,3%,2%,19%,0%,8%,9%,0%
CC1=C(C(=O)Nc2cc3cn[nH]c3cc2F)C(c2ccc(C(F)(F)F)cc2)CC(=O)N1 (centres unmarked) [GSK429286],14%,43%,0%,13%,0%,7%,0%,18%,0%,0%
COc1cc(Nc2nccc(N3CCC(NC(=O)Nc4cc(C)ccc4C)C3)n2)cc(OC)c1OC (centres unmarked) [GSK1379762],0%,42%,0%,0%,0%,17%,0%,15%,0%,0%
NC(=O)c1nnc2ccccc2c1N,0%,36%,7%,25%,11%,3%,6%,19%,32%,0%
COc1ccc2nc(-c3cccc(C)n3)nc(Nc3ccncc3)c2c1 [GSK204919],0%,23%,0%,0%,0%,0%,0%,0%,0%,0%
O=c1cc(N2CCOCC2)nc2n(Cc3cccc(Cl)c3Cl)ccn12 [GSK2286295],16%,9%,13%,16%,0%,23%,0%,0%,0%,0%
Fc1cc(Cl)ccc1Nc1ccnc2cc(I)ccc12 [GW551191],0%,24%,0%,0%,0%,16%,0%,0%,0%,0%
Cc1cc(NCC(c2ccccc2)c2ccccc2)nc(NCc2ccc(C(F)(F)F)cc2)n1 [GW497681],23%,0%,0%,5%,0%,0%,0%,0%,0%,0%
